Test results published in the supplement of paper PMC3414501.
Where a name gives a salt, the structure may show the parent alone.

Test system: S. cerevisiae AD1-9 (efflux-pump deficient), vegetative growth in YPD; in the data active = 2 or more and inactive = the rest
Experiment: growth sensitivity score (doubling time z-score vs DMSO controls); higher = slower growth, strongly negative scores also mark growth inhibition (complete suppression), active = hit call of the paper
How it was run: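 Optical density of Saccharomyces cerevisiae cultures in microtiter plates was followed every 15 min for 24 hours after seeding at an OD600 of 0.065. Eight solvent-only wells were run per experiment. Growth sensitivity scores were found by subtracting the solvent-only mean from the compound mean and dividing by the solvent-only standard deviation.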

Growth sensitivity score, -2.2:
CC(C)(C)NC(=O)[C@@H]1C[C@@H]2CCCC[C@@H]2CN1C[C@@H](O)[C@H](Cc1ccccc1)NC(=O)[C@H](CC(N)=O)NC(=O)c1ccc2ccccc2n1 [Saquinavir mesylate] (stock concentration (mM, diluted 1:100): 8.8)

Growth sensitivity score, active:
COC(=O)C1=C(C)NC(C)=C(C(=O)OC(C)C)C1c1cccc2nonc12 (stereo not given) [Isradipine] (stock concentration (mM, diluted 1:100): 9.9) 137
C[C@@H]1C[C@H]2[C@@H]3CCC4=CC(=O)C=C[C@]4(C)[C@@]3(F)[C@@H](O)C[C@]2(C)[C@H]1C(=O)CO [Desoximetasone] (stock concentration (mM, diluted 1:100): 10) 2.17
O=C(O)C[C@H](O)C[C@H](O)/C=C/c1c(C2CC2)nc2ccccc2c1-c1ccc(F)cc1 [Livalo] (stock concentration (mM, diluted 1:100): 5) 32.2
CCOC(=O)C1=C(C)NC(C)=C(C(=O)OCC)C1c1ccccc1/C=C/C(=O)OC(C)(C)C [Lacidipine] (stock concentration (mM, diluted 1:100): 10) 10.2
COc1cc(CNC(=O)CCCC/C=C/C(C)C)ccc1O [Capsaicin] (stock concentration (mM, diluted 1:100): 10) 25.8
O=C1c2cccc3c2[C@H](CCC3)CN1[C@@H]1CN2CCC1CC2 [Palonosetron hydrochloride] (stock concentration (mM, diluted 1:100): 10) 2.17
CC(=O)[C@]1(O)Cc2c(O)c3c(c(O)c2[C@@H](O[C@H]2C[C@H](N)[C@H](O)[C@H](C)O2)C1)C(=O)c1ccccc1C3=O [Idarubicin hydrochloride] (stock concentration (mM, diluted 1:100): 9.3) 174
CCN1CCN(c2cc3c(cc2F)c(=O)c(C(=O)O)cn3C2CC2)CC1 [Enrofloxacin] (stock concentration (mM, diluted 1:100): 10) 37.5
C[C@]12C[C@H](O)[C@H]3[C@@H](CCC4=CC(=O)CC[C@@]43C)[C@@H]1CC[C@@H]2C(=O)CO [Corticosterone] (stock concentration (mM, diluted 1:100): 10) 2.14
Nc1nc2ccc(Cl)cc2c2nc(-c3ccco3)nn12 (stock concentration (mM, diluted 1:100): 10) 17.6
O=C1CCc2ccc(OCCCCN3CCN(c4cccc(Cl)c4Cl)CC3)cc2N1 [Aripiprazole] (stock concentration (mM, diluted 1:100): 10) 18.5

Growth sensitivity score, -3.28:
Cc1cccc(C)c1NC(=O)C1CCCCN1C (stereo not given) [Mepivacaine hydrochloride] (stock concentration (mM, diluted 1:100): 10)

Growth sensitivity score, inactive:
Cc1ccnc2c1NC(=O)c1cccnc1N2C1CC1 [Viramune] (stock concentration (mM, diluted 1:100): 10) -1.4
CN1C(=O)CC[C@H]1c1cccnc1 [Cotinine] (stock concentration (mM, diluted 1:100): 10) 1.38
CN1[C@@H](CC(=O)c2ccccc2)CCC[C@H]1C[C@H](O)c1ccccc1 [Lobeline hydrochloride] (stock concentration (mM, diluted 1:100): 10) -1.96
C[N+]1(C)CCC(OC(=O)C(O)(c2ccccc2)C2CCCC2)C1 (stereo not given) [Glycopyrrolate] (stock concentration (mM, diluted 1:100): 10) -0.14
O=c1c(O[C@@H]2O[C@H](CO)[C@H](O)[C@H](O)[C@H]2O)c(-c2ccc(O)c(O)c2)oc2cc(O)cc(O)c12 [Hyperoside] (stock concentration (mM, diluted 1:100): 8.8) 0.09
C[C@]12C=CC(=O)C=C1CC[C@@H]1[C@@H]2[C@@H](O)C[C@@]2(C)[C@H]1CC[C@]2(O)C(=O)COC(=O)CCC(=O)O (stock concentration (mM, diluted 1:100): 10) -0.63
O=C1c2c(O)cc(O)cc2OC(c2ccc(O)c(O)c2)C1O (stereo not given) [Taxifolin] (stock concentration (mM, diluted 1:100): 10.1) -0.17
O=C1C(c2c(O)[nH]c3ccccc23)=Nc2ccccc21 [Indarubicin] (stock concentration (mM, diluted 1:100): 10) -1.23
O=[N+]([O-])c1cccc2cn[nH]c12 [7-Nitroindazole] (stock concentration (mM, diluted 1:100): 10) -1.05
CC(N/C(=N\C#N)Nc1ccncc1)C(C)(C)C (stereo not given) [Pinacidil monohydrate] (stock concentration (mM, diluted 1:100): 10) -0.96
CN(C)CCC(c1ccc(Cl)cc1)c1ccccn1 (stereo not given) [Chlorpheniramine] (stock concentration (mM, diluted 1:100): 10) -0.6
O=C(c1ccccc1)c1ccc2n1CCC2C(=O)O (stereo not given) [Toradol] (stock concentration (mM, diluted 1:100): 6.8) 0.21
Cc1cc2c(s1)Nc1ccccc1N=C2N1CCN(C)CC1 [Olanzapine] (stock concentration (mM, diluted 1:100): 9.9) -0.74
CC(=O)CCCCn1c(=O)c2c(ncn2C)n(C)c1=O [Pentoxifylline] (stock concentration (mM, diluted 1:100): 10) -1.09
CCC1=C(C)CN(C(=O)NCCc2ccc(S(=O)(=O)NC(=O)N[C@H]3CC[C@H](C)CC3)cc2)C1=O [Glimepiride] (stock concentration (mM, diluted 1:100): 7.7) 1.1
CC(C(=O)O)c1ccc(-c2ccccc2)c(F)c1 (stereo not given) [Flurbiprofen] (stock concentration (mM, diluted 1:100): 11.4) 0.77
COc1cc(OC)c(C(=O)CCCN2CCCC2)c(OC)c1 [Buflomedil hydrochloride] (stock concentration (mM, diluted 1:100): 8.9) 0.38
Oc1ccc(C2CNCCc3c2cc(O)c(O)c3Cl)cc1 (stereo not given) [Fenoldopam mesylate] (stock concentration (mM, diluted 1:100): 7.7) -1.09
C=CC1=C(C(=O)O)N2C(=O)[C@@H](NC(=O)/C(=N\OCC(=O)O)c3csc(N)n3)[C@H]2SC1 [Cefixime trihydrate] (stock concentration (mM, diluted 1:100): 10) -1.39
O=C(O)/C=C/c1ccc(Cn2ccnc2)cc1 [Ozagrel hydrochloride] (stock concentration (mM, diluted 1:100): 8.6) 0.64

Growth sensitivity score, -2.54:
CN1CC(=O)N2[C@H](c3ccc4c(c3)OCO4)c3[nH]c4ccccc4c3C[C@@H]2C1=O [Tadalafil] (stock concentration (mM, diluted 1:100): 10)

Growth sensitivity score, -2.29:
COC(=O)CCc1ccc(OCC(O)CNC(C)C)cc1 (stereo not given) [Esmolol hydrochloride] (stock concentration (mM, diluted 1:100): 9)
